# According to PubChem BioAssay (EPA / NIEHS):
# Values joined by “and” are separate entries in the source; they are usually repeats but may differ in a detail not shown here. Equal entries are not always repeated. Results filed as inconclusive are left out. Some compounds were tested as several samples or in several runs, with calls that do not always agree. Active and inactive are the calls of the source. Rule for the calls, unless noted: active = hit-call score of the fitted dose curve at least 0.9, where 1 is the maximum; inconclusive = response in the unintended direction; inactive = score below 0.9.
# Assays:
# [1] = target: Glucocorticoid receptor (Homo sapiens) (UniProt P04150); assay: NVS_NR_hGR: NovaScreen (NVS) Nuclear Receptor Binding Assay for human Glucocorticoid Receptor (GR) (AID 2283363);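 for AC50: activity is loss of specific radioligand binding signal relative to DMSO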
# Sequence of Glucocorticoid receptor (Homo sapiens) (P04150 whole entry, looked up): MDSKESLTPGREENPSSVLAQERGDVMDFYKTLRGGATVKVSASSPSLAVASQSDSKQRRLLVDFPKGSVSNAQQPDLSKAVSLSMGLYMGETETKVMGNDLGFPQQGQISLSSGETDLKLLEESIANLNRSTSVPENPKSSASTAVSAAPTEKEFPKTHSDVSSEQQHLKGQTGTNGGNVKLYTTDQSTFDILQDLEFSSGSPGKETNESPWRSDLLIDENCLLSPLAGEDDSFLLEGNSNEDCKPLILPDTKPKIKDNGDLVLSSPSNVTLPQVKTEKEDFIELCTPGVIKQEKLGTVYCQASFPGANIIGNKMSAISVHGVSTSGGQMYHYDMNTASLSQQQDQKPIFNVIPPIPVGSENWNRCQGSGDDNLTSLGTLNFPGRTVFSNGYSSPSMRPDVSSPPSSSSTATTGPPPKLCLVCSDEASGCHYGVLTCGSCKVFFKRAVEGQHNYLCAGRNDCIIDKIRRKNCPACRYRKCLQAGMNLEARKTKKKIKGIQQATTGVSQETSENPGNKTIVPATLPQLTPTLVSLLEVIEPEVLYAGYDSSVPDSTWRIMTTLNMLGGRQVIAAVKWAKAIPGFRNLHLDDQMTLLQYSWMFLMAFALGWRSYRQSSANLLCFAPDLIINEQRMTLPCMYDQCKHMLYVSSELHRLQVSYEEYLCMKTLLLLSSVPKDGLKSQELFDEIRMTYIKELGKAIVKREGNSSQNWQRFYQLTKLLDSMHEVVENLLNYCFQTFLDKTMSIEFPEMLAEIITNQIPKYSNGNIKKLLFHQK
# Procedure, shortened: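 Cell-free radioligand displacement assay on extracted human GR, read 16 h after dosing by filter-based scintillation counting. Screened in duplicate at 25 uM, then concentration series for actives; loss of signal versus DMSO baseline.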
# [2] = target: guinea pig Sigma Receptor, Non-selective Binding, SIGMAR1 (gene 100135589) (UniProt Q60492); assay: NVS_OR_gSIGMA_NonSelective: NovaScreen (NVS) Nuclear Receptor Binding Assay for guinea pig Sigma Receptor, Non-selective Binding (AID 2283367)
# Sequence of guinea pig Sigma Receptor, Non-selective Binding, SIGMAR1 (gene 100135589) (Q60492 whole entry, looked up): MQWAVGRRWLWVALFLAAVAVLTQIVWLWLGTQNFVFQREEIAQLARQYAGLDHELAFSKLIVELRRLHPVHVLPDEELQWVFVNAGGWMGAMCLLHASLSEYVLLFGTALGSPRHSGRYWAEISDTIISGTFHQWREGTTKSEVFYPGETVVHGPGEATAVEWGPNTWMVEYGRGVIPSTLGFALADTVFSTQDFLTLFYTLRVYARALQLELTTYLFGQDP
# Procedure, shortened: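 Radioligand displacement on guinea pig brain membranes, read by filter-based scintillation counting 1 h after dosing. Loss of signal versus DMSO; initial duplicate single-point screen at 25 uM, actives followed in concentration series.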
# [3] = target: human Thyroid Receptor Alpha (TRa), THRA (gene 7067) (UniProt P10827); assay: NVS_NR_hTRa_Antagonist: NovaScreen (NVS) Nuclear Receptor Binding Assay for human Thyroid Receptor Alpha Antagonism (TRa) (AID 2283362);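 note: activity is loss of signal relative to DMSO baseline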
# Sequence of human Thyroid Receptor Alpha (TRa), THRA (gene 7067) (P10827 whole entry, looked up): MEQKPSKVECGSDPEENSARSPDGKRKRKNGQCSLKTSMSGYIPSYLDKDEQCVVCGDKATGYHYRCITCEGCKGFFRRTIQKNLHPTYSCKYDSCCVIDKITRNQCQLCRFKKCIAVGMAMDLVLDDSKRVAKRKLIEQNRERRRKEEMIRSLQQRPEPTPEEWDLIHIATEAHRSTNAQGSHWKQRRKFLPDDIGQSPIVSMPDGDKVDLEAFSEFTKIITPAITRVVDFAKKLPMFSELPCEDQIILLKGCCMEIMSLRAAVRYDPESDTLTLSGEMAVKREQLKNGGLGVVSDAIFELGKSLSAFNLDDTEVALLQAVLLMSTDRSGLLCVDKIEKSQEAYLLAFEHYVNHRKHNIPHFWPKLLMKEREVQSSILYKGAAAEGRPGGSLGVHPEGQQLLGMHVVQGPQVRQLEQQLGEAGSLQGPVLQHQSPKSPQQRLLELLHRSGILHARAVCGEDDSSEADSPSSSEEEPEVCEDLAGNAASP
# Procedure, shortened: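 Actives from a duplicate 25 uM single-point screen were retested in concentration series. The cell-free antagonist-format binding assay was read by AlphaLISA chemiluminescence at 1 h, scored as signal loss relative to DMSO.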
# [4] = target: rat Androgen Receptor (AR), Ar (gene 24208) (UniProt P15207); assay: NVS_NR_rAR: NovaScreen (NVS) Nuclear Receptor Binding Assay for rat Androgen Receptor (AR) (AID 2283366)
# Sequence of rat Androgen Receptor (AR), Ar (gene 24208) (P15207 whole entry, looked up): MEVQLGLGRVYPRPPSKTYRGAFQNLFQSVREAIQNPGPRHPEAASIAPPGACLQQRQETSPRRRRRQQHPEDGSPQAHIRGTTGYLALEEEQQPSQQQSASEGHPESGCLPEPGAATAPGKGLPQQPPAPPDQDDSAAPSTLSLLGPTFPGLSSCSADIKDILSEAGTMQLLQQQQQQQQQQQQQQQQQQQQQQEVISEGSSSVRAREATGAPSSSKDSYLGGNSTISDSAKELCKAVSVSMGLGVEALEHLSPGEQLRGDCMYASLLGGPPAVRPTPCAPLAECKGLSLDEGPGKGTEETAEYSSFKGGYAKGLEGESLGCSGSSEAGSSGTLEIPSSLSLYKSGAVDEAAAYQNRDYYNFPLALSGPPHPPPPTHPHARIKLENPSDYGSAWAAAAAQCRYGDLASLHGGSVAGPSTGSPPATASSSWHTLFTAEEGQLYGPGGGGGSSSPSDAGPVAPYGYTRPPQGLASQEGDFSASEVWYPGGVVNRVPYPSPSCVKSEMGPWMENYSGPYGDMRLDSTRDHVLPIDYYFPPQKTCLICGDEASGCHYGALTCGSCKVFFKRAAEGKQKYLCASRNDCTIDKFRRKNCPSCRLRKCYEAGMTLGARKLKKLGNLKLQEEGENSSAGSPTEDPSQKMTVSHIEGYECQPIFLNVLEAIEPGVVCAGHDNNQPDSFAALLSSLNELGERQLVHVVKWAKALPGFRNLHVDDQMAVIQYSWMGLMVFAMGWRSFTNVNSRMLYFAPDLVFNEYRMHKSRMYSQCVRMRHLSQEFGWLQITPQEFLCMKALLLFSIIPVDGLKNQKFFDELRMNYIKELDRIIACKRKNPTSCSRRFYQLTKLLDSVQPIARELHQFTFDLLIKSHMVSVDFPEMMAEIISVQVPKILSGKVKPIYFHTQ
# Procedure, shortened: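 Cell-free radioligand binding on extracts of prostate from testosterone-pretreated rats, read by filter-based scintillation counting 18 h after dosing. Loss of bound signal fitted positively versus DMSO; primary screen in duplicate at 25 uM, actives followed up in concentration series.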
# [5] = target: Peroxisome proliferator-activated receptor gamma (Homo sapiens) (UniProt P37231); assay: NVS_NR_hPPARg: NovaScreen (NVS) Nuclear Receptor Binding Assay for human Peroxisome Proliferator-activated Receptor gamma (PPARg) (AID 2283370)
# Sequence of Peroxisome proliferator-activated receptor gamma (Homo sapiens) (P37231 whole entry, looked up): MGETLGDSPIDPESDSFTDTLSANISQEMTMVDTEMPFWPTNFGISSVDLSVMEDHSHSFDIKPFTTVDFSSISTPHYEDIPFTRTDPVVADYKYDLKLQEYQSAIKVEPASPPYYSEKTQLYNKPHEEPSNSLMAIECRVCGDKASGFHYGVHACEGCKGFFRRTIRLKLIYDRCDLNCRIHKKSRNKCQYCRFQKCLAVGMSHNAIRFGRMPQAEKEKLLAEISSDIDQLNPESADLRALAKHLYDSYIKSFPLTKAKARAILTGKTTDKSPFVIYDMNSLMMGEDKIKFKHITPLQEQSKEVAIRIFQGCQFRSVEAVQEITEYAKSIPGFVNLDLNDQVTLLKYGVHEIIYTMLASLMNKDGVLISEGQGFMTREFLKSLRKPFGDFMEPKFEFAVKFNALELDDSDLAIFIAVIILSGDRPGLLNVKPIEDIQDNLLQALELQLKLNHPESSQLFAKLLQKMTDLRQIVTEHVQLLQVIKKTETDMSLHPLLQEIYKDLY
# Procedure, shortened: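 Fluorescence polarization readout of ligand binding to extracted human PPARg, measured at 2 h. Duplicate single-point screen at 25 uM, then concentration-series retesting; activity defined as signal loss versus DMSO.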
# [6] = target: Agonist Androgen Response Element (ARE), AR (gene 367) (UniProt P10275); assay: OT_AR_ARELUC_AG_1440: Odyssey Thera (OT) 24-hour CHO-K1 Luciferase Assay for Agonist Androgen Response Element (ARE) (AID 2283379)
# Sequence of Agonist Androgen Response Element (ARE), AR (gene 367) (P10275 whole entry, looked up): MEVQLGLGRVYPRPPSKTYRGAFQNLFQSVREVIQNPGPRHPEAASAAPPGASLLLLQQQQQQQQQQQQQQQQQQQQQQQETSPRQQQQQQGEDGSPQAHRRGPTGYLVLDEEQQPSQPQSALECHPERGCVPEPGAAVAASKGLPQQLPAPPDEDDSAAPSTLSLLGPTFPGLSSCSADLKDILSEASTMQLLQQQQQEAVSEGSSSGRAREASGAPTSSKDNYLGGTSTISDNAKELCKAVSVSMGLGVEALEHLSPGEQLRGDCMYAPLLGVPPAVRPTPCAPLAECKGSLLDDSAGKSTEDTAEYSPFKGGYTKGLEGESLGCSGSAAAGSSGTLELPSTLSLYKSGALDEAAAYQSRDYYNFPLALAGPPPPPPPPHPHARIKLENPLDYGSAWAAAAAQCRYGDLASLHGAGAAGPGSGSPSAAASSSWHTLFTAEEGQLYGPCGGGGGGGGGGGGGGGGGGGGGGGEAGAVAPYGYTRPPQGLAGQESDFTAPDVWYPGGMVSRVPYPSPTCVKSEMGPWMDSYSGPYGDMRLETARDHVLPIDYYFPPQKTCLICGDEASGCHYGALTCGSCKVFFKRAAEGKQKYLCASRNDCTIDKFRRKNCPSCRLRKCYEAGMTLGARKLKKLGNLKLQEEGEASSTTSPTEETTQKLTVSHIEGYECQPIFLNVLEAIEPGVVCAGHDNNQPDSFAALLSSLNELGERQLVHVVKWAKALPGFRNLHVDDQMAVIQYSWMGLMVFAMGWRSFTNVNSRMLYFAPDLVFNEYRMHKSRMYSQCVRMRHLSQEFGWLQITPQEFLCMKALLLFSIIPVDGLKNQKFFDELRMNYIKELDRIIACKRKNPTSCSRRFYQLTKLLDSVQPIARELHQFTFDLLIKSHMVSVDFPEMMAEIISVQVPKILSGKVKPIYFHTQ
# Procedure, shortened: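 CHO-K1 cells carrying an ARE-driven luciferase reporter were exposed to compounds for 24 h. Luminescence was then read after adding a D-luciferin/ATP mix, and activity was scored as a gain in signal over DMSO vehicle.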
# [7] = target: Estrogen receptor beta (Homo sapiens) (UniProt Q92731); assay: OT_ER_ERbERb_1440: Odyssey Thera (OT) 24-hour HEK293T Protein-Complementation Assay for Estrogen Receptor-beta/-beta Homodimer (AID 2283380);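 note: scored as signal increase over DMSO baseline for both agonists and antagonists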
# Procedure, shortened: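 HEK293T cells stably expressing ER beta LBD (aa 310-547) homodimer fragment-complementation reporter, dosed 24 h. Cells formaldehyde-fixed, Draq5-stained; gain in nuclear (agonist) or nuclear plus cytoplasmic (antagonist) fluorescence versus DMSO read by laser scanning cytometry.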
# [8] = target: Estrogen receptor (Homo sapiens) (UniProt P03372); assay: OT_ERa_GFPERaERE_0480: Odyssey Thera (OT) 8-hour HeLa Transcription Induction Assay for Estrogen Receptor (AID 2283381; active = hit-call score of the fitted dose curve at least 0.9, where 1 is the maximum; inactive = score below 0.9)
# Procedure, shortened: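 HeLa cells expressing GFP reporter under estrogen response element, imaged 8 h after dosing. GFP induction quantified by high-content fluorescence microscopy image analysis; gain of signal fitted versus DMSO.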
# PGR (gene 5241) = PGR (gene 5241) (UniProt P06401); assay: NVS_NR_hPR: NovaScreen (NVS) Nuclear Receptor Binding Assay for human Progestron Receptor (PR) (AID 2283360);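 note: active means loss of bound radioligand signal versus DMSO baseline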
# Procedure, shortened: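 Competitive displacement of a labelled radioligand from T47D-derived receptor protein is measured in a cell-free format. Initial testing uses 25 uM in duplicate, with positive and negative controls on every plate.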
# [9] = target: human Dopamine Transporter (DAT), SLC6A3 (gene 6531) (UniProt Q01959); assay: NVS_TR_hDAT: NovaScreen (NVS) Transporter Assay for human Dopamine Transporter (DAT) (AID 2283374);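 note: activity means loss of bound radioligand signal relative to DMSO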
# Sequence of human Dopamine Transporter (DAT), SLC6A3 (gene 6531) (Q01959 whole entry, looked up): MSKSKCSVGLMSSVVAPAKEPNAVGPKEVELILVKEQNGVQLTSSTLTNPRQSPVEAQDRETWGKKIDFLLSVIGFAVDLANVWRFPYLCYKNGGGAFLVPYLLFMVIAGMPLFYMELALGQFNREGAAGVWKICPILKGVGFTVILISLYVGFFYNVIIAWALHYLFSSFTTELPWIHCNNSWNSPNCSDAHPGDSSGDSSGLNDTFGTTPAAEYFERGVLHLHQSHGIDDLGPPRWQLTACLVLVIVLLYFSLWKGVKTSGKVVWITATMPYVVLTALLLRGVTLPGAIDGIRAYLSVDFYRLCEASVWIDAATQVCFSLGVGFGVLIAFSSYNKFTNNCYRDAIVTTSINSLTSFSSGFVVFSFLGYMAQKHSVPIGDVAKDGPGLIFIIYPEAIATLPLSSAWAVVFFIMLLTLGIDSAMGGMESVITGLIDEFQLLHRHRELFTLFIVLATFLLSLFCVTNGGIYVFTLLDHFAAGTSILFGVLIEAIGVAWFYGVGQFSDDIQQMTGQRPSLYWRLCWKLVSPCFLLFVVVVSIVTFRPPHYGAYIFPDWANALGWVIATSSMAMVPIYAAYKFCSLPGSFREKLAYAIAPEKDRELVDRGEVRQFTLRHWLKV
# Procedure, shortened: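 Cell-free radioligand displacement binding at human DAT, 1 h after dosing, with filtration and scintillation counting. Primary screen in duplicate at 25 uM, actives then in concentration series. Loss of bound signal versus DMSO scored.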
# [10] = target: Nuclear receptor subfamily 1 group I member 2 (Homo sapiens) (UniProt O75469); assay: NVS_NR_hPXR: NovaScreen (NVS) Nuclear Receptor Binding Assay for human Pregnane X Receptor (PXR) (AID 2283365);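 note: a drop in FRET signal versus DMSO baseline means the compound binds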
# Procedure, shortened: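 Human PXR binding measured by TR-FRET in a cell-free format, 2 h exposure. Single-concentration duplicates at 25 uM preceded concentration-response retests of actives; endpoint fitted positively relative to DMSO, loss of signal indicating binding.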
# [11] = target: human Norepinephrine Transporter (NET), SLC6A2 (gene 6530) (UniProt P23975); assay: NVS_TR_hNET: NovaScreen (NVS) Transporter Assay for human Norepinephrine Transporter (NET) (AID 2283377);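 note: displacement of radioligand from human NET seen as loss of scintillation signal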
# Procedure, shortened: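 Cell-free radioligand binding using CHO-derived membrane protein expressing human NET, read by filter scintillation counting 1 h after dosing; loss of signal vs DMSO. Initial duplicate screen at 25 uM, actives retested in concentration series.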
# [12] = tested on: guinea pig Dopamine Transporter (DAT), gene 100714898; assay: NVS_TR_gDAT: NovaScreen (NVS) Transporter Assay for guinea pig Dopamine Transporter (DAT) (AID 2283369);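 note: active compounds lower bound radioligand signal relative to DMSO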
# Procedure, shortened: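 Radioligand displacement on membranes from guinea pig striatum, 2 h exposure, bound label counted by filtration and scintillation. Tested at 25 uM in duplicate, then actives in concentration series to 50 uM; DMSO as negative control.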
# [13] = target: Retinoic acid receptor alpha (Homo sapiens) (UniProt P10276); assay: NVS_NR_hRARa_Agonist: NovaScreen (NVS) Nuclear Receptor Binding Assay for human Retinoic Acid Alpha Receptor Agonism (RAR) (AID 2283361)
# Procedure, shortened: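 Cell-free TR-FRET binding readout with extracted receptor protein, read 2 hours after dosing; gain-of-signal fitted relative to DMSO. Screened in duplicate at 25 uM, actives then run in concentration-response.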
# [14] = target: human Adenosine Transporter (Adot), SLC29A1 (gene 2030) (UniProt Q99808); assay: NVS_TR_hAdoT: NovaScreen (NVS) Transporter Assay for human Adenosine Transporter (Adot) (AID 2283368)
# Sequence of human Adenosine Transporter (Adot), SLC29A1 (gene 2030) (Q99808 whole entry, looked up): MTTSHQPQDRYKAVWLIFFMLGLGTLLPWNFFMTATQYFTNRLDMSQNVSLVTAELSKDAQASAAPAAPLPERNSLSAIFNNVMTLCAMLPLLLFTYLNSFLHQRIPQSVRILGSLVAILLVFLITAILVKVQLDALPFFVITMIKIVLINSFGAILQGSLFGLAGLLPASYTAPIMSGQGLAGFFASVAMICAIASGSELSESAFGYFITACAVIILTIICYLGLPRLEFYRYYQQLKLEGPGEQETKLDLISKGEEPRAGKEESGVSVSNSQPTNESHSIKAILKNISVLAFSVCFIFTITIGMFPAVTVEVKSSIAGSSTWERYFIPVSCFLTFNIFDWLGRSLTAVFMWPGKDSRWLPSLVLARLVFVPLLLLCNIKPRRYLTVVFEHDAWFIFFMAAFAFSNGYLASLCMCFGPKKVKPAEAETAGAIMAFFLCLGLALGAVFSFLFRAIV
# Procedure, shortened: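 U937-derived membranes, cell-free radioligand binding, filter scintillation 1 h after dosing. 25 uM duplicate screen; hits (e.g. 30% inhibition) run in concentration-response up to 50 uM; loss of signal versus DMSO.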
# [15] = tested on: rat Norepinephrine Transporter (NET), gene 83511; assay: NVS_TR_rNET: NovaScreen (NVS) Transporter Assay for rat Norepinephrine Transporter (NET) (AID 2283373)
# Procedure, shortened: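 Rat forebrain membranes; radioligand binding measured by filter-based scintillation counting 1 hour after dosing. Loss of specific binding versus DMSO baseline scored; primary screen in duplicate at 25 uM, actives followed up in concentration series.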
# [16] = target: rat Serotonin Transporter (SERT), Slc6a4 (gene 25553) (UniProt P31652); assay: NVS_TR_rSERT: NovaScreen (NVS) Transporter Assay for rat Serotonin Transporter (SERT) (AID 2283375)
# Procedure, shortened: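 Radioligand binding with competitive displacement on rat forebrain membrane preparations, counted by filtration and scintillation after 1 h. Primary single-point duplicates at 25 uM; active chemicals followed up in concentration-response. DMSO served as baseline.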
# [17] = target: Norway rat Vesicular Monoamine Transporter (VMAT2), neurotransmitter transporter, Slc18a2 (gene 25549) (UniProt Q01827); assay: NVS_TR_rVMAT2: NovaScreen (NVS) Transporter Assay for Norway rat Vesicular Monoamine Transporter (VMAT2), neurotransmitter transporter (AID 2283376);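 note: actives lower the bound radioligand signal below the DMSO level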
# Procedure, shortened: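 Radioligand displacement binding on rat forebrain tissue preparation, filter-based scintillation read-out 1 hour after dosing. Primary screen in duplicate at 25 uM, then concentration series for actives; loss of signal versus DMSO.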
smiles,measurement,setting,value
O=C(O)COc1ccc(Cl)cc1Cl,outcome,[1],inactive
same,outcome,[2],inactive
O=[N+]([O-])/N=C1\NCCN1Cc1ccc(Cl)nc1,outcome,[3],inactive
same,outcome,[1],inactive
same,outcome,[4],inactive
same,outcome,[5],inactive
same,outcome,[6],inactive
same,outcome,[7],inactive
same,outcome,[8],inactive
O=C(O)CCCOc1ccc(Cl)cc1Cl,outcome,PGR (gene 5241),inactive
same,outcome,[4],inactive
same,outcome,[5],inactive
same,outcome,[6],inactive
same,outcome,[7],inactive
COc1nn(CSP(=S)(OC)OC)c(=O)s1,outcome,PGR (gene 5241),inactive
same,outcome,[3],inactive
same,outcome,[1],inactive
same,AC50,[2],10.7 µM (active)
same,outcome,[5],inactive
same,outcome,[7],inactive
same,outcome,[8],inactive
COP(=S)(OC)Oc1ccc(SC)c(C)c1,outcome,PGR (gene 5241),inactive
same,AC50,[2],11.2 µM (active)
same,AC50,[9],7.96 µM (active)
same,outcome,[7],inactive
same,outcome,[8],inactive
O=[N+]([O-])c1c(Cl)c(Cl)c(Cl)c(Cl)c1Cl,outcome,[3],inactive
same,outcome,[1],inactive
same,outcome,[4],inactive
same,AC50,[5],38.1 µM (active)
same,outcome,[7],inactive
same,outcome,[8],inactive
CC1(C)C(C=C(Cl)Cl)C1C(=O)OC(C#N)c1ccc(F)c(Oc2ccccc2)c1 (centres undefined),outcome,[3],inactive
same,AC50,[1],7.25 µM (active)
same,outcome,[5],inactive
same,AC50,[9],2.03 µM (active)
same,outcome,[7],inactive
same,outcome,[8],inactive
CC(C)(C)C(O)/C(=C\c1ccc(Cl)cc1Cl)n1cncn1 (centres undefined),AC50,PGR (gene 5241),667 nM (active)
same,AC50,[10],0.281 µM (active)
same,AC50,[2],1.25 µM (active)
same,outcome,[5],inactive
same,outcome,[7],inactive
same,AC50,[8],86.7 µM (active)
CC[C@H](C)[C@H]1O[C@]2(C=C[C@@H]1C)C[C@@H]1C[C@@H](C/C=C(\C)[C@@H](O[C@H]3C[C@H](OC)[C@@H](O[C@H]4C[C@H](OC)[C@@H](O)[C@H](C)O4)[C@H](C)O3)[C@@H](C)/C=C/C=C3\CO[C@@H]4[C@H](O)C(C)=C[C@@H](C(=O)O1)[C@]34O)O2 (tested in a mixture with another compound),outcome,PGR (gene 5241),inactive
same,AC50,[3],12 µM (active)
same,AC50,[1],8.5 µM (active)
same,outcome,[2],inactive
same,outcome,[5],inactive
same,AC50,[9],11.3 µM (active)
same,AC50,[11],5.03 µM (active)
same,outcome,[8],inactive
CC(C)(C)C(O)C(Oc1ccc(Cl)cc1)n1cncn1 (centres undefined),outcome,PGR (gene 5241),inactive
same,outcome,[3],inactive
same,AC50,[10],25 µM (active)
same,AC50,[12],1.08 µM (active) and 1.75 µM (active) and 869 nM (active)
same,outcome,[5],inactive
same,AC50,[7],55.6 µM (active)
Oc1ccc(Cl)cc1Cc1ccccc1,AC50,PGR (gene 5241),16.5 µM (active) [middle of 6 runs]
same,outcome,[13],inactive
same,AC50,[4],12.3 µM (active) [middle of 6 runs]
same,AC50,[14],39.8 µM (active) and 25.2 µM (active) and 36.3 µM (active)
same,outcome,[14],inactive
same,AC50,[12],12.8 µM (active) [middle of 5 runs]
same,outcome,[12],inactive
same,outcome,[5],inactive
same,AC50,[15],18.6 µM (active) [middle of 6 runs]
same,AC50,[9],3.69 µM (active) [middle of 8 runs]
same,outcome,[16],inactive
same,AC50,[17],13.8 µM (active)
same,outcome,[17],inactive
same,AC50,[11],3.98 µM (active) [middle of 6 runs]
same,outcome,[6],inactive
same,AC50,[7],12 µM (active)
CCOc1nc(NC)nc(NC(=O)NS(=O)(=O)c2ccccc2C(=O)OC)n1,outcome,PGR (gene 5241),inactive
same,outcome,[3],inactive
same,outcome,[1],inactive
same,outcome,[4],inactive
same,outcome,[5],inactive
